The text below walks through data of PubChem BioAssay (NCATS).

Assay [1] has as its target Luciferin 4-monooxygenase (Photinus pyralis) (UniProt P08659). Put plainly: Biochemical firefly luciferase enzyme assay for NPC (AID 624030).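 Also: purified P. pyralis luciferase at 10 nM with luciferin and ATP substrate; nearly all actives have a fitted effect of over 70% in size.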 In outline: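 Purified P. pyralis luciferase at 10 nM in 50 mM Tris Acetate (final), luminescence read within 5 minutes of enzyme addition to compounds. Activity normalised to PTC124 versus DMSO; concentration-response curves classed by r2, magnitude and activity.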

Assay [2] deals with CP215. The assay is described as follows: qHTS profiling for inhibitors of Plasmodium falciparum proliferation (AID 504749). Also: nearly all actives have a fitted effect of over 60% in size. Also: potency is read from the fitted curve at half-maximal effect. The settings on record: P. falciparum in erythrocytes, SYBR Green DNA, 72 h; series mostly up to 28.7 µM. The procedure, abridged:
(§1)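 Readout was DNA-dye fluorescence from lysed cultures, ex 485/em 535 nm. Parasitized red cells had grown 72 h with compound; data scaled between 0.29 uM artemisinin and DMSO wells and corrected using vehicle-only plates.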
For orientation: qHTS replaces the single test concentration by a dilution series.

Assay [3] has as its system CP260. Described as above. The settings on record: P. falciparum in erythrocytes, SYBR Green DNA, 72 h; series mostly up to 28.7 µM. In outline: as §1
Assay [4] deals with CP266. The assay is described as above. To be noted: P. falciparum in erythrocytes, SYBR Green DNA, 72 h; series mostly up to 28.7 µM. The procedure, abridged:
as §1

Assay [5] has as its system CP268. The assay is described as above. To be noted: P. falciparum in erythrocytes, SYBR Green DNA, 72 h; series mostly up to 28.7 µM. In outline:
as §1

Assay [6] relates to CP291. Described as above. The settings on record: P. falciparum in erythrocytes, SYBR Green DNA, 72 h; series mostly up to 28.7 µM. In outline: as §1
Assay [7] relates to CP297. The assay is described as above. To be noted: P. falciparum in erythrocytes, SYBR Green DNA, 72 h; series mostly up to 28.7 µM. The procedure, abridged: as §1
Assay [8] has as its system CP305. The description is as above. The settings on record: P. falciparum in erythrocytes, SYBR Green DNA, 72 h; series mostly up to 28.7 µM. In outline:
as §1

For assay [9], the system named is CP335. The assay is described as above. To be noted: P. falciparum in erythrocytes, SYBR Green DNA, 72 h; series mostly up to 28.7 µM. In outline:
as §1

The test system of assay [10] is DIV14. The description is as above. To be noted: P. falciparum in erythrocytes, SYBR Green DNA, 72 h; series mostly up to 28.7 µM. In outline:
as §1

Assay [11] deals with DIV17. The description is as above. The settings on record: P. falciparum in erythrocytes, SYBR Green DNA, 72 h; series mostly up to 28.7 µM. In outline:
as §1

Assay [12] deals with FAB9. Described as above. To be noted: P. falciparum in erythrocytes, SYBR Green DNA, 72 h; series mostly up to 28.7 µM. In outline:
as §1

Assay [13] deals with GB4. Described as above. The settings on record: P. falciparum in erythrocytes, SYBR Green DNA, 72 h; series mostly up to 28.7 µM. In outline: as §1
Assay [14] concerns HB3. Described as above. The settings on record: P. falciparum in erythrocytes, SYBR Green DNA, 72 h; series mostly up to 28.7 µM. In outline: as §1
The subject of assay [15] is ICS. The description is as above. To be noted: P. falciparum in erythrocytes, SYBR Green DNA, 72 h; series mostly up to 28.7 µM. In outline:
as §1

The test system of assay [16] is JCK. The assay is described as above. To be noted: P. falciparum in erythrocytes, SYBR Green DNA, 72 h; series mostly up to 28.7 µM. The procedure, abridged: as §1
Assay [17] has as its system P93_24. The assay is described as above. The settings on record: P. falciparum in erythrocytes, SYBR Green DNA, 72 h; series mostly up to 28.7 µM. The procedure, abridged:
as §1

The test system of assay [18] is PC26. The description is as above. The settings on record: P. falciparum in erythrocytes, SYBR Green DNA, 72 h; series mostly up to 28.7 µM. The procedure, abridged: as §1
The subject of assay [19] is PC49. The description is as above. To be noted: P. falciparum in erythrocytes, SYBR Green DNA, 72 h; series mostly up to 28.7 µM. The procedure, abridged: as §1
Assay [20] relates to TAB109. Described as above. To be noted: P. falciparum in erythrocytes, SYBR Green DNA, 72 h; series mostly up to 28.7 µM. The procedure, abridged:
as §1

Records with an inconclusive call do not appear. Active and inactive are the calls of the source. Calls follow the shape of the dose curve; as a rule, active = well fitted inhibition curve with a large enough effect; inconclusive = small, poorly fitted or top-dose-only effect; inactive = flat fitted curve, though single readings scatter.

Chain of Luciferin 4-monooxygenase (Photinus pyralis) (P08659 whole entry, looked up): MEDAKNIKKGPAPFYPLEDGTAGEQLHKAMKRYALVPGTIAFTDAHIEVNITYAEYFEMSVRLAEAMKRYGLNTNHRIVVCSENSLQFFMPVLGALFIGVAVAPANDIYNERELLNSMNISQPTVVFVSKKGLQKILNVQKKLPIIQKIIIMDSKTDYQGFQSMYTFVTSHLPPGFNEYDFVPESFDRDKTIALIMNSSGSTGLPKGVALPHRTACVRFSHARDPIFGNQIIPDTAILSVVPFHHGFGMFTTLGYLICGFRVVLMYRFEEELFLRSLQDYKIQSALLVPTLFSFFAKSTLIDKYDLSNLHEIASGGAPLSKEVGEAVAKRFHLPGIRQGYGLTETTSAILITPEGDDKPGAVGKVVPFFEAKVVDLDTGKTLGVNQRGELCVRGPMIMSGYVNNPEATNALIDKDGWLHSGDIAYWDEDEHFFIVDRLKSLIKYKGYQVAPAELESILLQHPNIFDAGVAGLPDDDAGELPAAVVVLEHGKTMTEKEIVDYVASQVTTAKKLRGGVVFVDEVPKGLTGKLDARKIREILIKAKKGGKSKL

As to `O=c1[nH]c(=O)n(C2C[C@H](O)[C@@H](CO)O2)cc1C(F)(F)F` (stereo partly specified), the Potency result in assay [1], in assay [2], in assay [3], in assay [4], in [5] and in assay [6] was “inactive” each time. In addition, the Potency result in assay [7], in [8], in assay [9], in [10], in assay [11] and in assay [12] was “inactive” each time. Further, the Potency result in assay [13], in assay [14], in assay [15], in assay [16], in assay [17] and in assay [18] was “inactive” each time. The Potency entry in [19] and in [20] was “inactive” each time.
Regarding `CNC(=O)C(N)CSC(C)C1=C(C)c2cc3[n-]c(cc4nc(cc5[n-]c(cc1n2)c(C)c5CCC(=O)O)C(CCC(=O)O)=C4C)c(C)c3C(C)SCC(N)C(=O)NC.[Fe+2]` (stereo unspecified), the Potency result in [1], in [2], in [3], in [4], in assay [5] and in assay [6] was “inactive” in each case. Also, the Potency result in assay [7], in assay [8], in assay [9], in assay [10], in assay [11] and in assay [12] was “inactive” throughout. In addition, the Potency entry in [13], in assay [14], in assay [15], in [16], in [17] and in assay [18] was “inactive” in each case. Also, the Potency entry in assay [19] and in [20] was “inactive” throughout.
`CC1OC(OCC2OC(Oc3c(-c4ccc(OCCO)c(OCCO)c4)oc4cc(OCCO)cc(O)c4c3=O)C(O)C(O)C2O)[C@@H](O)C(O)C1O` (stereo partly specified): the Potency result in [1], in assay [2], in assay [3], in [4], in assay [5] and in [6] was “inactive” in each case. Moreover, the Potency entry in assay [7], in assay [8], in assay [9], in assay [10], in [11] and in [12] was “inactive” throughout. Moreover, the Potency result in [13], in assay [14], in [15], in [16], in assay [18] and in assay [19] was “inactive” each time. Also, the Potency entry in assay [20] is “inactive”.
As to `CCCCCCCCCCCC(=O)OCC(O)C1OCC(O)C1O` (stereo unspecified), the Potency entry in [1], in [2], in [3], in [4], in assay [5] and in [6] was “inactive” throughout. Further, the Potency result in [7], in assay [8], in assay [9], in [10], in [11] and in [12] was “inactive” in each case. The Potency entry in assay [13], in [14], in assay [15], in assay [16], in assay [17] and in assay [18] was “inactive” each time. For the same compound, the Potency entry in assay [19] and in [20] was “inactive” in each case.
Turning to `CC(=O)NC1[C@H](O)C[C@@](O)(C(=O)O)O[C@H]1[C@H](O)[C@H](O)CO` (stereo partly specified), the Potency result in [1], in assay [2], in assay [3], in [4], in assay [5] and in [6] was “inactive” each time. In addition, the Potency result in [7], in [8], in [9], in assay [10], in assay [11] and in assay [12] was “inactive” throughout. Besides, the Potency entry in assay [13], in [14], in assay [15], in assay [16], in [17] and in assay [18] was “inactive” throughout. The Potency entry in assay [19] and in assay [20] was “inactive” throughout.
`CCN1CCN(C(=O)NC(C(=O)NC2C(=O)N3C(C(=O)O)=C(CSc4nnnn4C)CSC23)c2ccc(O)cc2)C(=O)C1=O` (stereo unspecified): the Potency result in assay [1], in assay [2], in [3], in [4], in assay [5] and in [6] was “inactive” in each case. Also, the Potency result in assay [7], in assay [8], in [9], in [10], in assay [11] and in assay [12] was “inactive” in each case. For the same compound, the Potency result in assay [13], in [14], in assay [15], in assay [16], in assay [17] and in [18] was “inactive” throughout. In addition, the Potency entry in [19] and in assay [20] was “inactive” throughout.
In the case of `O=C1NC(=O)C2C3C=CC(C3)C12` (stereo unspecified), the Potency result in [1], in [2], in [3], in assay [4], in [5] and in [6] was “inactive” throughout. Further, the Potency entry in assay [7], in assay [8], in assay [9], in [10], in assay [11] and in [12] was “inactive” throughout. In addition, the Potency entry in [13], in assay [14], in assay [15], in assay [16], in [17] and in assay [18] was “inactive” throughout. The Potency entry in assay [19] and in assay [20] was “inactive” each time.
On to `OC[C@@H]1O[C@](CO)(O[C@H]2O[C@H](CO)[C@@H](O)[C@H](O)[C@H]2O)[C@H](O)[C@H]1O`, for which the Potency entry in assay [1], in assay [2], in assay [3], in [4], in [5] and in assay [6] was “inactive” in each case. In addition, the Potency result in [7], in assay [8], in [9], in assay [10], in assay [11] and in assay [12] was “inactive” in each case. In addition, the Potency result in assay [13], in assay [14], in assay [15], in assay [16], in assay [17] and in assay [18] was “inactive” each time. In addition, the Potency result in assay [19] and in [20] was “inactive” in each case.
For the compound `OCC1O[C@H](Oc2ccc(O)cc2)C(O)C(O)C1O` (stereo partly specified), the Potency result in assay [1], in assay [2], in [3], in [4], in assay [5] and in [6] was “inactive” throughout. Further, the Potency entry in [7], in [8], in assay [9], in assay [10], in assay [11] and in assay [12] was “inactive” in each case. The Potency result in assay [13], in assay [14], in assay [15], in assay [16], in [18] and in [19] was “inactive” throughout. In assay [20], the Potency entry was “inactive”.
Consider `CC1(C)SC2C(NC(=O)C(C(=O)O)c3ccccc3)C(=O)N2C1C(=O)O` (stereo unspecified), for which the Potency result in assay [1], in [2], in [3], in [4], in [5] and in [6] was “inactive” in each case. In addition, the Potency entry in assay [7], in assay [8], in assay [9], in assay [10], in assay [11] and in assay [12] was “inactive” each time. Also, the Potency result in [13], in [14], in assay [15], in [16], in assay [17] and in assay [18] was “inactive” throughout. The Potency entry in assay [19] and in assay [20] was “inactive” throughout.
As for `COc1cc2c(cc1O)CCN[C@@]21CS[C@H]2c3c(OC(C)=O)c(C)c4c(c3C(COC1=O)N1C2C2c3c(cc(C)c(OC)c3O)CC([C@@H]1O)N2C)OCO4` (stereo partly specified), the Potency entry in assay [1] was “inactive”. In addition, the Potency was 0.5 nM (active) in assay [2]; 0.9 nM (active) in [3]; 1.5 nM (active) in [4]; 0.5 nM (active) in assay [5]; 0.4 nM (active) in [6]; 0.5 nM (active) in [7]. Besides, the Potency in assay [8] is 0.5 nM (active); in assay [9] it was 0.4 nM (active); in assay [10], 0.4 nM (active); in assay [12] it was 1 nM (active); in [13], 0.2 nM (active); in [14] it was 0.3 nM (active). Further, the Potency in [15] was 0.9 nM (active); in [17] it was 0.9 nM (active); in [18] it was 1.3 nM (active); in assay [19], 1.3 nM (active); in [20], 0.9 nM (active).
With `C=CC1CN2CCC1CC2[C@@H](O)c1ccnc2ccc(OC)cc12` (stereo partly specified), the Potency entry in assay [1] was “inactive”. In addition, the Potency in assay [2] was 478 nM (active); in [3] it was 355 nM (active); in [4] it was 953 nM (active); in [5], 536 nM (active); in assay [6] it was 478 nM (active); in assay [7] it was 757 nM (active). Besides, the Potency in assay [8] was 478 nM (active); in [9] it was 338 nM (active); in assay [10] it was 213 nM (active); in [11] it was 135 nM (active); in assay [12], 79.4 nM (active); in assay [13] it was 135 nM (active). Besides, the Potency is 158 nM (active) in [14]; 89.1 nM (active) in assay [15]; 2000 nM (active) in assay [16]; 398 nM (active) in [17]; 239 nM (active) in assay [18]; 282 nM (active) in assay [19]. Further, in [20], the Potency is 112 nM (active).
